# The source made the active and inactive calls.
# How the values were obtained:
# [1] = test system: Plasmodium falciparum Sir2 (PF13_0152, Sir2A); assay: Plasmodium falciparum Sir2A binding compounds – biochemical, small-molecule microarray, 635 nm fluorescence, primary screen (AID 1098); conditions: fluorescence 635 nm, higher = more signal;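 note: score merges spot fluorescence intensity with its signal-to-noise ratio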
# [2] = probe aDKK1 binding to arrayed compounds – biochemical, biotinylated probe, 635/667 nm fluorescence, primary screen (AID 1099); conditions: small-molecule microarray, higher = more signal;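 note: score merges 667nm spot fluorescence with signal to noise across triplicate slides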
# [3] = probe aCHRDL2 binding to arrayed compounds – biochemical, biotinylated probe, 635/667 nm fluorescence, primary screen (AID 1100); conditions: small-molecule microarray, higher = more signal
# [4] = change in splice reporter luminescence, either direction, cell-based, HEK293, spliceosome inhibition project, primary screen (AID 1101); conditions: HEK293 splicing luciferase reporter, 24 h, higher = more signal, called active from +8 up or from −8 down;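 note: HEK293 cells carrying a splicing-competent luciferase reporter gene; test concentration not given here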
# [5] = molecular target: Fibroblast growth factor 10 (Homo sapiens) (UniProt O15520); assay: compounds binding fibroblast growth factor 10 – biochemical, small-molecule microarray, 635 nm fluorescence, primary screen (AID 1102); conditions: FGF10 binding, fluorescence 635 nm, higher = more signal
# Chain of Fibroblast growth factor 10 (Homo sapiens) (O15520 whole entry, looked up): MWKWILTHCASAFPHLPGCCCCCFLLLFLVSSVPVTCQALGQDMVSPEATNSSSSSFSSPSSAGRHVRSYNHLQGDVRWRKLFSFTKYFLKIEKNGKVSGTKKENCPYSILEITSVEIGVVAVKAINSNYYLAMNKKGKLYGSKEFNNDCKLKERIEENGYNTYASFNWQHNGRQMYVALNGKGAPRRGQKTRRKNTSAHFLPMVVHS
# [6] = test system: glycogen synthase kinase-3 (GSK3A per assay name; protocol says GSK3B); assay: compounds binding glycogen synthase kinase-3 – biochemical, small-molecule microarray, 635 nm fluorescence, GSK3A, primary screen (AID 1103); conditions: fluorescence 635 nm, higher = more signal; note: the record names both GSK3A and GSK3B
# [7] = molecular target: Epidermal growth factor receptor (Homo sapiens) (UniProt P00533); assay: compounds binding epidermal growth factor receptor – biochemical, small-molecule microarray, 635 nm fluorescence, primary screen (AID 1104); conditions: EGFR binding, higher = more signal;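 note: score merges 667 nm emission intensity with spot signal to noise over triplicate slides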
# Chain of Epidermal growth factor receptor (Homo sapiens) (P00533 whole entry, looked up): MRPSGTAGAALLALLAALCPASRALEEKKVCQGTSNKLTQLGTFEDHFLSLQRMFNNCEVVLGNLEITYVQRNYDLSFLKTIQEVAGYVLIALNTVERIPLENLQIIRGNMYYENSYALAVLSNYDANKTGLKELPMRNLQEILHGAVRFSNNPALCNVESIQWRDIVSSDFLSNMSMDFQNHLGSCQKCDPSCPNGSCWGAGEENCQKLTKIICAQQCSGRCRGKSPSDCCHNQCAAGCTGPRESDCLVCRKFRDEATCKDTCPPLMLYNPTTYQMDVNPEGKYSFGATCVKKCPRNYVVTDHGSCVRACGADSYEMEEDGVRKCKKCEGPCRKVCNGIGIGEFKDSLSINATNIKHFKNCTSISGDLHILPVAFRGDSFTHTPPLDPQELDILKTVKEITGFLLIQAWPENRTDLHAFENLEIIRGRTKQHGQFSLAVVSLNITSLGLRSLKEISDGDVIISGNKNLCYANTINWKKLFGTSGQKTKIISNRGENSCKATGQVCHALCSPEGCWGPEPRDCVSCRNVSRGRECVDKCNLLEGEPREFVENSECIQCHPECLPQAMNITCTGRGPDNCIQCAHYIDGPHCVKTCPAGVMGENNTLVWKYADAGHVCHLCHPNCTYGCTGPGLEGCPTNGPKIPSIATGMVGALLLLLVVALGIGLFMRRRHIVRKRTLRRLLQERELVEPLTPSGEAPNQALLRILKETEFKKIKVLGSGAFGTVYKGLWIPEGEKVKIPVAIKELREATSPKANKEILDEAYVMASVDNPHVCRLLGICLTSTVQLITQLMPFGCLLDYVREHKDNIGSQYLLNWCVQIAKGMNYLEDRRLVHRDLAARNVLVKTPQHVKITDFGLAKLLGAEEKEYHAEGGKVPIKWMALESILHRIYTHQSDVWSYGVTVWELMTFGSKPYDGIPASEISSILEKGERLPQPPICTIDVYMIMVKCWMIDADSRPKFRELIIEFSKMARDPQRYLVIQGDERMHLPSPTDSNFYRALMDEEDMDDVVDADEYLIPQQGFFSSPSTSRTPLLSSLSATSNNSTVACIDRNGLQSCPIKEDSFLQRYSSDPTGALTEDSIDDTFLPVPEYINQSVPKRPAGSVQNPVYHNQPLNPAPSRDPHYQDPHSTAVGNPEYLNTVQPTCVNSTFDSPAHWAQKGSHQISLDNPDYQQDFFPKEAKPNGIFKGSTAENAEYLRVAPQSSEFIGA
# [8] = molecular target: Follistatin-related protein 3 (Homo sapiens) (UniProt O95633); assay: compounds binding follistatin-related protein 3 – biochemical, small-molecule microarray, 635 nm fluorescence, primary screen (AID 1105); conditions: FSTL3 binding, higher = more signal;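 note: score merges emission near 667 nm and signal to noise per printed spot across three slides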
# Chain of Follistatin-related protein 3 (Homo sapiens) (O95633 whole entry, looked up): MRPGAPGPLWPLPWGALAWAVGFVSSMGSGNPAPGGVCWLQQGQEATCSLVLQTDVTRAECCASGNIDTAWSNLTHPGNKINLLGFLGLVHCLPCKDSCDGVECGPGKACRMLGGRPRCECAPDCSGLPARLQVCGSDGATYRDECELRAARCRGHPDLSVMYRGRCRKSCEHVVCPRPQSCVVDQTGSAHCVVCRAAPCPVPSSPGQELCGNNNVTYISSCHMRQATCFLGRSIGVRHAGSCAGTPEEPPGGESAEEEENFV
# [9] = molecular target: Dickkopf-related protein 1 (Homo sapiens) (UniProt O94907); assay: small molecules binding DKK1 protein – biochemical, small-molecule microarray, 635 nm fluorescence scan, primary screen (AID 1106); conditions: higher = more signal;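 note: score merges emission near 667 nm with signal to noise over three replicate slides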
# Chain of Dickkopf-related protein 1 (Homo sapiens) (O94907 whole entry, looked up): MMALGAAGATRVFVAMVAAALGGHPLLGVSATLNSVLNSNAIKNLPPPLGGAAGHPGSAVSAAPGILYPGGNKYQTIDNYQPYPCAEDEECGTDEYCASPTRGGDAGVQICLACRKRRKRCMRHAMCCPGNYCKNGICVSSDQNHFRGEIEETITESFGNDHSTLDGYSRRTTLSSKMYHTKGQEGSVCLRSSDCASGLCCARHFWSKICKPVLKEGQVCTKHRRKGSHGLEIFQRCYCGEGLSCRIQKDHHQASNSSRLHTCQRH
# [10] = test system: Inhibin beta A chain (activin A); assay: small molecules binding activin A – biochemical, small-molecule microarray, 635 nm fluorescence scan, primary screen (AID 1107); conditions: INHBA, higher = more signal;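 note: mouse activin A protein probed at 4.33 µg/mL on printed slides; score merges bound-protein fluorescence near 667 nm with spot signal-to-noise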
# [11] = test system: Human papillomavirus type 1a protein E7 (residues 44-93); assay: small molecules binding HPV E7 44-93 – biochemical, small-molecule microarray, residues 44-93, 635 nm fluorescence, primary screen (AID 1108); conditions: fluorescence 635 nm, higher = more signal;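 note: E7 fragment applied at 1 µg/mL in TBST for 1 h at 4 C; score combines spot fluorescence with its signal to noise ratio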
# [12] = hepatitis C replication reporter changes, two-sided – Huh7 cells, luciferase reporter, HCV replication inhibitor project, primary screen (AID 1109); conditions: Huh7 HCV replicon luciferase reporter, 48 h; higher = more signal;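 note: huh7 hepatoma cells harbouring a luciferase neomycin HCV replicon reporter; luciferase luminescence as measure of HCV replicon replication; test concentration not given here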
# [13] = molecular target: Left-right determination factor 2 (Homo sapiens) (UniProt O00292); assay: small molecules binding LEFTY2 protein – biochemical, small-molecule microarray, 635 nm fluorescence scan, primary screen (AID 1110); conditions: higher = more signal
# Chain of Left-right determination factor 2 (Homo sapiens) (O00292 whole entry, looked up): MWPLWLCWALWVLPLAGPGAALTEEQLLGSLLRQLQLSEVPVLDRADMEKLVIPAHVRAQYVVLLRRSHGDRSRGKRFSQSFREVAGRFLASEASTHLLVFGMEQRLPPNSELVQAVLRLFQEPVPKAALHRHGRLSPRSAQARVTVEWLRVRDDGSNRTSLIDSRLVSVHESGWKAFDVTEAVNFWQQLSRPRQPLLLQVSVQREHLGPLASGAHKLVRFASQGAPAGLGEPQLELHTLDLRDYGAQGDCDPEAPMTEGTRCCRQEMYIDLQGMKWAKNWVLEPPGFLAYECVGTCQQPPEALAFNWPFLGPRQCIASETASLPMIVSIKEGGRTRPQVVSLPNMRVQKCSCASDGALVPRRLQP
# [14] = molecular target: Calmodulin-1 (Homo sapiens) (UniProt P0DP23); assay: small molecules binding calmodulin-1 with EGTA – biochemical, small-molecule microarray, Cy5-labelled CALM1, profiling panel (AID 1111); conditions: Cy5-CALM1 binding fluorescence, higher = more signal;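 note: labelled calmodulin applied in Tris saline Tween buffer holding calcium plus EGTA and DTT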
# [15] = molecular target: Calmodulin-1 (Homo sapiens) (UniProt P0DP23); assay: small molecules binding Ca-loaded calmodulin-1 – biochemical, small-molecule microarray, Cy5-labelled CALM1, plus calcium, artefact control for SMM control-protein annotation, profiling panel (AID 1112); conditions: Cy5-CALM1 binding fluorescence, higher = more signal;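 note: score merges spot fluorescence with signal to noise from triplicate slides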
# [16] = probe aWnt5a binding to arrayed compounds – biochemical, biotinylated probe, 635/667 nm fluorescence, primary screen (AID 1113); conditions: small-molecule microarray, higher = more signal;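 note: score merges 667 nm fluorescence intensity with signal-to-noise per printed feature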
# [17] = probe aShh binding to arrayed compounds – biochemical, biotinylated probe, 635/667 nm fluorescence, primary screen (AID 1114); conditions: small-molecule microarray, higher = more signal;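 note: probe is biotin-labelled aShh protein from a stem cell growth factor screen; measures binding of labelled protein to compounds printed on the slide; score merges feature fluorescence at 667 nm with signal-to-noise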
# [18] = probe aNog binding to arrayed compounds – biochemical, biotinylated probe, 635/667 nm fluorescence, primary screen (AID 1115); conditions: small-molecule microarray, higher = more signal;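 note: probe is biotinylated aNog protein used at 0.15 µg/mL for 1 h at 4 C; z-score combines 667 nm fluorescence of each spot with its signal to noise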
# [19] = molecular target: Torsin-1A-interacting protein 1 (Homo sapiens) (UniProt Q5JTV8); assay: compound microarray binding of lysate hLAP1 – cell lysate, small-molecule microarray, COS7 lysate, 635/667 nm fluorescence, primary screen (AID 1116); conditions: 635 nm fluorescence, higher = more signal
# Chain of Torsin-1A-interacting protein 1 (Homo sapiens) (Q5JTV8 whole entry, looked up): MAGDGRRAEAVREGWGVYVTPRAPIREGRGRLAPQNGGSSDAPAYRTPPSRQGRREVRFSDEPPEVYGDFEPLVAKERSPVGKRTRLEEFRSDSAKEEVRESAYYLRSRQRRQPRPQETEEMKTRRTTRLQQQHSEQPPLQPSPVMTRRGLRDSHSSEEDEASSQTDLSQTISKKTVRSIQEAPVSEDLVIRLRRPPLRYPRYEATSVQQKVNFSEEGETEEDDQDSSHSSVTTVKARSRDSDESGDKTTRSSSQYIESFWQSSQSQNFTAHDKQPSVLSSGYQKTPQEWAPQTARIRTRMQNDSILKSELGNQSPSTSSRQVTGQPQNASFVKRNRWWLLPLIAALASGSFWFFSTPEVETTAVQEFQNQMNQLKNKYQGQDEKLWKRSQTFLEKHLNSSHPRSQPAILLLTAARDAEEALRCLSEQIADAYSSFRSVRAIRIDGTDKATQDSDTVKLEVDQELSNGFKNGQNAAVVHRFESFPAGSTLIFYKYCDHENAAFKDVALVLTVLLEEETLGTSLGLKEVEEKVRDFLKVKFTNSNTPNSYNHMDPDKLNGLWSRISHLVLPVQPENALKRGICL
# [20] = molecular target: Alpha-bungarotoxin (Bungarus multicinctus) (UniProt P60615); assay: compounds binding labelled alpha-BTX control protein – biochemical, small-molecule microarray, Alexa647 label, 635/667 nm fluorescence, artefact control for SMM control protein annotation, profiling panel (AID 1117); conditions: alpha-BTX-A647 binding fluorescence, higher = more signal
# Chain of Alpha-bungarotoxin (Bungarus multicinctus) (P60615 whole entry, looked up): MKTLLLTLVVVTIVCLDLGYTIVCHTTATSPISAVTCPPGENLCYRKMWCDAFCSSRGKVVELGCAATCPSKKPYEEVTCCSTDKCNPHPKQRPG
Compound,composite z-score [1],composite z-score [2],composite z-score [3],z-score [4],composite z-score [5],composite z-score [6],composite z-score [7],composite z-score [8],composite z-score [9],composite z-score [10],composite z-score [11],z-score [12],composite z-score [13],composite z-score [14],composite z-score [15],composite z-score [16],composite z-score [17],composite z-score [18],composite z-score [19],composite z-score [20]
CC(=O)Nc1cc(Br)ccc1C(=O)O,0.976,1.34,0.0861,-0.841 (inactive),0.225,0.157,-0.433,0.0984,-0.44,-0.27,0.688,-0.0912,-0.229,0.908,0.762,-0.096,0.0556,-0.122,-0.134,0.424
O=C(O)[C@H]1C[C@H]2C(=O)NCC(=O)N2[C@H]1c1ccc(O)cc1,0.237,-0.248,-0.346,-0.821 (inactive),0.413,0.504,-0.213,0.845,0.681,0.23,-0.008,1.81,0.205,-0.559,-0.0282,-0.147,-0.214,-0.312,0.519,2.03
C=CCC(OC(C)=O)[C@@H]1[C@@H](N(Cc2ccc(-c3ccccc3)cc2)C(=O)Cc2ccc(F)cc2)c2cc(OCCCO)ccc2N1C(=O)c1ccc2ccccc2n1 (stereo not given in full),0.295,0.0021,0.531,-0.457 (inactive),0.0915,-0.226,-0.294,-0.112,-0.221,1.27,-0.689,-0.213,-0.456,0.168,0.72,-0.0125,-0.206,-0.395,0.79,0.414
CC(C)=CCCC(C)=CC(O)C1C=CC2C(=O)N(c3ccccc3)C(=O)C2N1Nc1ccccc1 (stereo not given),1.36,1.21,0.997,1.18 (inactive),1.05,0.978,0.251,1.38,0.113,1.06,0.704,-0.517,0.12,2.23,1.18,0.139,0.393,1.88,1.03,2.95
CCOC(=O)C1=CCC(c2ccc(C#N)cc2)N(S(=O)(=O)c2ccc(C)cc2)C1 (stereo not given),1.13,1.22,1.05,-0.415 (inactive),0.637,1.29,0.555,1.21,-0.0007,0.2,-0.437,-2.66,0.47,2.02,0.536,-0.117,0.109,-0.557,0.479,2.25
Cc1ccc(S[C@]2(C(=O)NC3CC3)CC(=O)N(C3CCCCC3)[C@@H]2c2ccc(CO)cc2I)cc1,1.19,0.198,0.259,-0.575 (inactive),0.796,0.52,0.396,1.18,0.0553,0.0315,1.43,-2.79,0.0327,0.224,0.406,-0.154,-0.304,0.45,-0.0758,0.874
C=C(COC)C(=O)CC[C@@H](OC(=O)c1cccnc1)c1ccc(CO)o1,0.691,-0.2,-0.237,1.86 (inactive),0.0396,0.457,0.182,0.916,0.611,1.58,0.369,-0.778,0.355,-0.0743,-0.116,-0.1,-0.0977,0.094,0.424,0.285
CC(C)c1ccc(NN2C(C(O)c3cccc(O)c3)C=CC3C(=O)N(c4ccccc4)C(=O)C32)cc1 (stereo not given),0.996,0.808,0.835,0.689 (inactive),1.39,1.27,0.373,1.05,-0.0143,-0.251,1.43,0.141,-0.136,1.93,0.904,-0.0583,0.0588,1.78,1.5,1.31
O=C1O[C@H](c2ccccc2)[C@H](c2ccccc2)N2[C@H]1[C@@H](C(=O)O)[C@]1(C(=O)Nc3ccc(C#CC4=CCCCC4)cc31)[C@H]2c1ccc(OCCO)cc1,1.43,-0.211,-0.701,-0.248 (inactive),1.25,1.28,0.58,1.42,0.765,0.302,1.22,-1.69,0.659,0.447,0.166,0.055,-0.304,1.17,1.09,2.81
COCCOC(=O)N1C(=O)[C@@]2(c3cc(C#CCC(C(=O)OC)C(=O)OC)ccc31)[C@H](c1ccccc1OCCO)N1[C@H](c3ccccc3)[C@H](c3ccccc3)OC(=O)[C@H]1[C@@H]2C(N)=O,1.38,0.152,0.188,-5.03 (inactive),1.22,1.31,0.249,1.13,0.451,0.0274,0.22,-2.2,0.32,1.25,0.648,0.027,-0.0055,0.141,1.21,2.37
O=C1O[C@@H](c2ccccc2)[C@@H](c2ccccc2)N2[C@@H](c3ccc(OCCO)cc3)[C@]3(C(=O)Nc4ccccc43)[C@@H](C(=O)Nc3nc4ccccc4s3)[C@H]12,1.66,0.738,0.478,-0.876 (inactive),1.31,1.07,0.528,1.15,0.651,0.411,1.44,-2.66,1.05,1.67,0.241,0.105,0.171,1.27,1.5,1.78
